For assay [1], the system named is PRMT1 (protein arginine N-methyltransferase 1). The assay can be described thus: PRMT1 binders on small-molecule microarrays, primary screen, biochemical, small-molecule microarray, 635 nm fluorescence (AID 1088).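 Note: binding of Prmt1 protein to compounds spotted on small-molecule microarray slides.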 The settings on record: small-molecule microarray binding, higher = more signal.
The nature of assay [2]: yeast growth modulation, basal conditions, primary screen, YJM789 clinical isolate, OD600, 24 h (AID 1089).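 Note: growth of clinical yeast isolate S. cerevisiae YJM 789 seeded 1000 cells per well; test concentration not given here.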 Conditions: S. cerevisiae YJM789 growth, higher = more signal, called active from +8 up or from −8 down.
A short description of assay [3]: fission yeast growth modulation, primary screen, strain 972, OD600, 24 h, no modulator (AID 1090).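 Note: basal condition with compound alone and no growth modifier present; test concentration not given here.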 The settings on record: S. pombe 972 growth, higher = more signal, called active from +8 up or from −8 down.
Assay [4] in a line: S. cerevisiae growth modulation with rapamycin, primary screen, strain BY4716, OD600, 96 h (AID 1091). Note: test concentration not given here. The settings on record: higher = more signal, called active from +8 up or from −8 down.
Assay [5] deals with Torsin-1A-interacting protein 2 (Homo sapiens) (UniProt Q8NFQ8). Kind of assay: LULL1 binders on small-molecule microarray, primary screen, cell lysate, human LULL1 lysate, 635/667 nm fluorescence (AID 1092).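 Note: probe is lysate of COS7 cells overexpressing human LULL1; score merges per-feature 667 nm fluorescence with signal-to-noise.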 Conditions: hLULL1 lysate binding, 635 nm fluorescence, higher = more signal.
Sequence of Torsin-1A-interacting protein 2 (Homo sapiens) (Q8NFQ8 whole entry, looked up): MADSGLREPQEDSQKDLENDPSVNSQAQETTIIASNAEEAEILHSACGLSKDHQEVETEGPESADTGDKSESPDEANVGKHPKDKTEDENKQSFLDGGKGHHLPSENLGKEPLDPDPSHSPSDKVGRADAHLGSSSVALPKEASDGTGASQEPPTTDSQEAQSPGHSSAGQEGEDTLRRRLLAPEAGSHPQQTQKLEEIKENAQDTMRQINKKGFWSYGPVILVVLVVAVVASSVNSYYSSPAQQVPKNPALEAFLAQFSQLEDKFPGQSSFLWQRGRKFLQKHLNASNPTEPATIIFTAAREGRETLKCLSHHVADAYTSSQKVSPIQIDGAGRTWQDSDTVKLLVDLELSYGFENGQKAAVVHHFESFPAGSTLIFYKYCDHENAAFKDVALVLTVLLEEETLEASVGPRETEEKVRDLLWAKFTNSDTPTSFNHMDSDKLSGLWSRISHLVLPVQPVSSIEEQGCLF
The nature of assay [6]: E. coli growth modulation, two-sided OD650, primary screen, E. coli filamentation project, strain DRC41, 24 h (AID 1093).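 Note: MC1000 strain lacking acrAB efflux and sulA so SOS filamentation is blocked; test concentration not given here.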 Conditions: OD650, 24 h, higher = more signal, called active from +8 up or from −8 down.
A short description of assay [7]: small-molecule microarray binders of probe aLefty2, primary screen, biochemical, biotinylated probe, 635/667 nm fluorescence (AID 1094).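 Note: score merges spot fluorescence near 667 nm with spot signal-to-noise ratio.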 The settings on record: higher = more signal.
For assay [8], the system named is Noggin (protein binding on small-molecule microarray). Kind of assay: Noggin binders on small-molecule microarray, primary screen, biochemical, 635/667 nm fluorescence (AID 1095).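 Note: score merges 667 nm feature fluorescence with signal to noise over triplicate slides.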 Conditions: 635 nm fluorescence, higher = more signal.
Assay [9] has as its target Neurogenic locus notch homolog protein 3 (Homo sapiens) (UniProt Q9UM47). The assay can be described thus: NOTCH3 binders on small-molecule microarray, primary screen, biochemical, 635/667 nm fluorescence (AID 1096). Conditions: NOTCH3 binding, 635 nm fluorescence, higher = more signal.
Assay [10] can be described thus: small-molecule microarray binders of probe aEGFR, primary screen, biochemical, biotinylated probe, 635/667 nm fluorescence (AID 1097).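 Note: probe is a biotinylated anti-EGFR antibody binding compounds printed on slides; score combines fluorescence near 667 nm and signal to noise of each spot.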 Conditions: higher = more signal.
Assay [11] deals with Plasmodium falciparum Sir2 (PF13_0152, Sir2A). Kind of assay: pfSir2 binders on small-molecule microarrays, primary screen, biochemical, small-molecule microarray, 635 nm fluorescence (AID 1098).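 Note: score merges spot fluorescence intensity with its signal-to-noise ratio.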 Conditions: small-molecule microarray binding, fluorescence 635 nm; higher = more signal.
Assay [12] in a line: small-molecule microarray binders of probe aDKK1, primary screen, biochemical, biotinylated probe, 635/667 nm fluorescence (AID 1099).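 Note: score merges 667nm spot fluorescence with signal to noise across triplicate slides; reference of the scale not given here.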 Conditions: higher = more signal.
A short description of assay [13]: small-molecule microarray binders of probe aCHRDL2, primary screen, biochemical, biotinylated probe, 635/667 nm fluorescence (AID 1100). Conditions: higher = more signal.
Assay [14] in a line: splicing luciferase reporter signal modulators, primary screen, spliceosome inhibition project, cell-based, HEK293, splice +/- reporter (AID 1101).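 Note: HEK293 cells carrying a splicing-competent luciferase reporter gene; test concentration not given here.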 The settings on record: luminescence, 24 h, higher = more signal, called active from +8 up or from −8 down. Background: In a reporter assay the amount or activity of a reporter protein is the signal.
Assay [15] addresses Fibroblast growth factor 10 (Homo sapiens) (UniProt O15520). The assay can be described thus: FGF10 binders on small-molecule microarrays, primary screen, biochemical, small-molecule microarray, 635 nm fluorescence (AID 1102). Conditions: FGF10 binding, fluorescence 635 nm, higher = more signal.
Assay [16] has as its system glycogen synthase kinase-3 (GSK3A per assay name; protocol says GSK3B). Kind of assay: GSK3 binders on small-molecule microarrays, primary screen, biochemical, small-molecule microarray, 635 nm fluorescence, GSK3A (AID 1103). Note: the record names both GSK3A and GSK3B. The settings on record: small-molecule microarray binding, fluorescence 635 nm; higher = more signal.
For assay [17], the target named is Epidermal growth factor receptor (Homo sapiens) (UniProt P00533). The assay can be described thus: EGFR binders on small-molecule microarrays, primary screen, biochemical, small-molecule microarray, 635 nm fluorescence (AID 1104).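 Note: score merges 667 nm emission intensity with spot signal to noise over triplicate slides.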 The settings on record: EGFR binding, higher = more signal.
Sequence of Epidermal growth factor receptor (Homo sapiens) (P00533 whole entry, looked up): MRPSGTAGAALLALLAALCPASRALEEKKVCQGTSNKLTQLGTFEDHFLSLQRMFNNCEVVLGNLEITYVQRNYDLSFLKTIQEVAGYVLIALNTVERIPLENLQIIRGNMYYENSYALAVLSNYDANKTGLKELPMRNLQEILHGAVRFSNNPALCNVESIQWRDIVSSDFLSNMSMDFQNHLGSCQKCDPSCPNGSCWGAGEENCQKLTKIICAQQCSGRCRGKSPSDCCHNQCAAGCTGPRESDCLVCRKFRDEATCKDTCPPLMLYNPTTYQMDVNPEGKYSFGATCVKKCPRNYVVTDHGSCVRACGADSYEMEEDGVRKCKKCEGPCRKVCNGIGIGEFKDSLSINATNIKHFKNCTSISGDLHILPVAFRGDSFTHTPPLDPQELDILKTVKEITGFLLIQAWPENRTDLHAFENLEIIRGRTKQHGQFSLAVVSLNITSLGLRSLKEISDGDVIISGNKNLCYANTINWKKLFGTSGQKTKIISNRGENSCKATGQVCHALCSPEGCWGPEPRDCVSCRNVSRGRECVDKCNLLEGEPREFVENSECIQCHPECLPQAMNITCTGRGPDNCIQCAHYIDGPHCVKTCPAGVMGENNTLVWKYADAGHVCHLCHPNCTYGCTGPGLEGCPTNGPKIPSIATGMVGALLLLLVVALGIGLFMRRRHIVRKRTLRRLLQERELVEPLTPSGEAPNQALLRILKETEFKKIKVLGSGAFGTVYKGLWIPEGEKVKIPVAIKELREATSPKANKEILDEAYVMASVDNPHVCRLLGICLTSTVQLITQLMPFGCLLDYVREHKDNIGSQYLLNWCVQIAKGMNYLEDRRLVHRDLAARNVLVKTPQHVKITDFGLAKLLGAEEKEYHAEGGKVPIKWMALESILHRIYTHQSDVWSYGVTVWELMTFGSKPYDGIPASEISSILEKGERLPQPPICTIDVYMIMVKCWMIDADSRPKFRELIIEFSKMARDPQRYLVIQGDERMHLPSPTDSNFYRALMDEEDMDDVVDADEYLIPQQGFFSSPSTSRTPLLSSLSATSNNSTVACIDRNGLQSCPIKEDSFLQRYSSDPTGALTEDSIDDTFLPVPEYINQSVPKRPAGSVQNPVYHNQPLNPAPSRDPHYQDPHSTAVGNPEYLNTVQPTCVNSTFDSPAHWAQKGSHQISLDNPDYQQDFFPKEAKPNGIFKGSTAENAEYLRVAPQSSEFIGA
For assay [18], the target named is Follistatin-related protein 3 (Homo sapiens) (UniProt O95633). Kind of assay: FSTL3 binders on small-molecule microarrays, primary screen, biochemical, small-molecule microarray, 635 nm fluorescence (AID 1105).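 Note: score merges emission near 667 nm and signal to noise per printed spot across three slides.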 The settings on record: FSTL3 binding, higher = more signal.
Sequence of Follistatin-related protein 3 (Homo sapiens) (O95633 whole entry, looked up): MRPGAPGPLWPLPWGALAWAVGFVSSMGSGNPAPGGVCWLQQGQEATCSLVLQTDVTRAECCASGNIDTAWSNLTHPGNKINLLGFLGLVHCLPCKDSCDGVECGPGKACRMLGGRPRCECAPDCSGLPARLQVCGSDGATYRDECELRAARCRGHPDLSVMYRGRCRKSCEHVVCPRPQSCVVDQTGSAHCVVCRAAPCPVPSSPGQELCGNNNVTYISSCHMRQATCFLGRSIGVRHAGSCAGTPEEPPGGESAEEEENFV
Assay [19] concerns the target Dickkopf-related protein 1 (Homo sapiens) (UniProt O94907). Kind of assay: DKK1 binders on small-molecule microarrays, primary screen, biochemical, small-molecule microarray, 635 nm fluorescence scan (AID 1106).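 Note: score merges emission near 667 nm with signal to noise over three replicate slides.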 Conditions: DKK1 binding, higher = more signal.
In assay [20] the test system is Inhibin beta A chain (activin A). The assay can be described thus: INHBA (activin A) binders on microarrays, primary screen, biochemical, small-molecule microarray, 635 nm fluorescence scan (AID 1107).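 Note: mouse activin A protein probed at 4.33 µg/mL on printed slides; score merges bound-protein fluorescence near 667 nm with spot signal-to-noise.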 The settings on record: small-molecule microarray binding, higher = more signal.

Six compounds from PubChem BioAssay can be followed below.

Activity calls are given as the source filed them.

Sequence of Fibroblast growth factor 10 (Homo sapiens) (O15520 whole entry, looked up): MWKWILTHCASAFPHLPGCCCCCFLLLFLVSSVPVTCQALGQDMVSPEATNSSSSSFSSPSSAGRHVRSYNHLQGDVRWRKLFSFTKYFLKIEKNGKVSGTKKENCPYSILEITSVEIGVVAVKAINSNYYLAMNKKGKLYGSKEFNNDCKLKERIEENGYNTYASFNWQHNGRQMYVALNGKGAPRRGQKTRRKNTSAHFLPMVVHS
Sequence of Dickkopf-related protein 1 (Homo sapiens) (O94907 whole entry, looked up): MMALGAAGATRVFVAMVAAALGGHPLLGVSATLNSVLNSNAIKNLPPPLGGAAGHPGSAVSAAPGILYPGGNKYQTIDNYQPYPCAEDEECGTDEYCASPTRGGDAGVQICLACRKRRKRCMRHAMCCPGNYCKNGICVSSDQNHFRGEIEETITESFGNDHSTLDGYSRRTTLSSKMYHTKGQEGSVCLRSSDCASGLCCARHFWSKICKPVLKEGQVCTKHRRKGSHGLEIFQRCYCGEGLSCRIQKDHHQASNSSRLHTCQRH
Sequence of Neurogenic locus notch homolog protein 3 (Homo sapiens) (Q9UM47 whole entry, looked up): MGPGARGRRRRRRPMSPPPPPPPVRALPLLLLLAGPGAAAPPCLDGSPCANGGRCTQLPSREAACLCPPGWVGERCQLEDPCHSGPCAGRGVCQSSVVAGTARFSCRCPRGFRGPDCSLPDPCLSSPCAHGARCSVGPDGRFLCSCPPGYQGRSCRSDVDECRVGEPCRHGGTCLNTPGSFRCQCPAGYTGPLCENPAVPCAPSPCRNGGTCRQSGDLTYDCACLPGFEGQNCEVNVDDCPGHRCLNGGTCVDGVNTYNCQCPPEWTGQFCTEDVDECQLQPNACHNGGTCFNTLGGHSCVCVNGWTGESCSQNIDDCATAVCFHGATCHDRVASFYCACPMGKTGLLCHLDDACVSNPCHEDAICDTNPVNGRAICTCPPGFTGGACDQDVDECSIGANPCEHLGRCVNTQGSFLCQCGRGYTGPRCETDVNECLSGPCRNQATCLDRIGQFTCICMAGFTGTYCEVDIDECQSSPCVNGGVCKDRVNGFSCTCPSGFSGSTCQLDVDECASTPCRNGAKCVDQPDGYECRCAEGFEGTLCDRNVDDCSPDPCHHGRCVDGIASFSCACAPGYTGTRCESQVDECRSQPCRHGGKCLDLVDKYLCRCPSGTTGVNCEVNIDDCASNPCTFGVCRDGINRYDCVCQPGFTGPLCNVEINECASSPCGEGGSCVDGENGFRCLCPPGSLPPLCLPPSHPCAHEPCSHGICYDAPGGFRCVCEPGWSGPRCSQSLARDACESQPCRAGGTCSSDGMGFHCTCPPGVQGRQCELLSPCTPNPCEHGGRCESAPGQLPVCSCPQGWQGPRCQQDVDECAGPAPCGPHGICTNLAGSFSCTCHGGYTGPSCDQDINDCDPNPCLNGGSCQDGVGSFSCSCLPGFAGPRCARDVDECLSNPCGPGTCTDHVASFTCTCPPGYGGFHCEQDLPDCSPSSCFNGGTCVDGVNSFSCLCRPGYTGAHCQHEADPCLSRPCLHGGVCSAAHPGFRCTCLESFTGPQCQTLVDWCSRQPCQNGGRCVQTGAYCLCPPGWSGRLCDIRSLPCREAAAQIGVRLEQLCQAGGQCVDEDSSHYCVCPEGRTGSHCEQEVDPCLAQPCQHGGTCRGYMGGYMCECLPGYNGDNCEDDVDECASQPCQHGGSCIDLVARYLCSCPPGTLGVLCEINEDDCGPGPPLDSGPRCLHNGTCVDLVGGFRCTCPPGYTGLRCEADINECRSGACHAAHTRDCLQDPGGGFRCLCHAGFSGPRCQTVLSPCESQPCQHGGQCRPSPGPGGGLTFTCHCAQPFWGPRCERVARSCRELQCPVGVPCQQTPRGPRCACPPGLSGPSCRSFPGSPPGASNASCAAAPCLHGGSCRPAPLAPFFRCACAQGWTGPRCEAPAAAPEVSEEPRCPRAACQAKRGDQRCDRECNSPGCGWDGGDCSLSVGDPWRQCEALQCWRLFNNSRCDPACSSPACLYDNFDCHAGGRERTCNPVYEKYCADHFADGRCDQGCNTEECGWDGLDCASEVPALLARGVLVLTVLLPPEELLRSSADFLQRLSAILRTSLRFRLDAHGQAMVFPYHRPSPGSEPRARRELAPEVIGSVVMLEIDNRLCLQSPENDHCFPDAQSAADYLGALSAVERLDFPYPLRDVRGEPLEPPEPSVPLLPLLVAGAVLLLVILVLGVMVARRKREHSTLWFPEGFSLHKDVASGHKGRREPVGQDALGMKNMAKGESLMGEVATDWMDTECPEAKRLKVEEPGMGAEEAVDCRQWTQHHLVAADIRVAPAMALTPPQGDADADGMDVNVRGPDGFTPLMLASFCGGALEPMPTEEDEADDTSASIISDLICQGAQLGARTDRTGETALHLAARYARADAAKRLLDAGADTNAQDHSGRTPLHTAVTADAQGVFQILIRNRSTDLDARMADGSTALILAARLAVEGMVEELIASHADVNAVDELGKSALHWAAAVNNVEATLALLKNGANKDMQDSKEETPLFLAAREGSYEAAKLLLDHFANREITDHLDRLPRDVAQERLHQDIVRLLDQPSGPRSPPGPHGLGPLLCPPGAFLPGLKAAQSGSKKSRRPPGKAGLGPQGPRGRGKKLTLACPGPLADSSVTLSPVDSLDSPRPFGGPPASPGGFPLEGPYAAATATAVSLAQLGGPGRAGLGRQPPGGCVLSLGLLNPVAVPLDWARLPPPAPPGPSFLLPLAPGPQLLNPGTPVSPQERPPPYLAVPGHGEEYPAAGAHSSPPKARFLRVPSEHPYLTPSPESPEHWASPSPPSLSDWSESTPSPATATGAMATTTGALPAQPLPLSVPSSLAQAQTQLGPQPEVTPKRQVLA

Take `COC(=O)[C@@]1(Cc2ccccc2)[C@H]2c3cc(C(=O)N4CCCC4)n(CCN4CNCC4=O)c3C[C@H]2CN1C(=O)c1ccccc1`: the composite z-score in [1] was -0.337; in assay [5], 1.93; in assay [7] it was 0.154; in assay [8] it was -0.113; in [9], 0.494; in assay [10], -0.013. Also, the composite z-score turned out to be 0.0939 in assay [11]; 0.862 in [12]; 0.904 in assay [13]; 0.0557 in assay [15]; 0.77 in assay [16]; 0.0908 in assay [17]. The values for the composite z-score in assay [18], in assay [19] and in assay [20] were 0.47, -0.292 and 1.05, respectively. The z-score in [2] is -0.465 (inactive); in assay [3] it was 0.826 (inactive); in assay [4], -0.153 (inactive); in [6] it was -0.0756 (inactive); in assay [14] it was 2.52 (inactive).
As for `O=C(CS)NCCCCCCNC(=O)[C@@H]1C[C@@H]2C(=O)N[C@@H](Cc3ccccc3)C(=O)N2[C@@H]1c1ccc(O)cc1`, the composite z-score in assay [1] is 1.53; in assay [5] it was 2.97; in assay [7] it was -0.0741; in assay [8], 0.652; in [9], 1.16; in assay [10], -0.0271. For the same compound, the composite z-score in assay [11] is 1.6; in assay [12], -0.0356; in [13] it was 0.307; in assay [15], 1.03; in [16], 1.32; in assay [17], 0.411. For the same compound, the composite z-score was determined as 1.19 in assay [18], 1.18 in assay [19] and 0.617 in [20]. Also, the z-score is 0.205 (inactive) in assay [2]; 1.52 (inactive) in assay [3]; 1.99 (inactive) in assay [4]; 0.988 (inactive) in assay [6]; -0.376 (inactive) in [14].
As for `C=C(CCCC)C(=O)CC[C@@H](OC(=O)c1cccnc1)c1cccc(OCCO)c1`, the composite z-score is 1.12 in assay [1]; 0.136 in [5]; -0.186 in [7]; 0.491 in assay [8]; 0.145 in assay [9]; -0.145 in assay [10]. Further, the composite z-score in assay [11] is 1.48; in [12], -0.246; in assay [13], 0.238; in [15] it was 0.72; in [16], 0.13; in assay [17] it was -0.237. Besides, the results for the composite z-score in [18], in [19] and in assay [20] were -0.242, 0.265 and 1.2, respectively. For the same compound, the z-score was -0.323 (inactive) in assay [2]; -2.6 (inactive) in assay [3]; -0.2 (inactive) in [4]; 0.493 (inactive) in assay [6]; 3.57 (inactive) in assay [14].
Turning to `CN(C)CCCC[C@@H]1NC(=O)[C@@H]2C[C@H](C(=O)NCCCCCNC(=O)CS)[C@H](c3ccc(O)cc3)N2C1=O`, the composite z-score is 1.42 in assay [1]; 0.863 in [5]; -0.0079 in assay [7]; 1.88 in [8]; 0.208 in [9]; 0.268 in assay [10]. Further, the composite z-score in [11] is 1.19; in assay [12] it was 0.0418; in assay [13] it was -0.109; in assay [15], 1.11; in [16], 0.667; in assay [17] it was 0.0635. The composite z-score was 1.18 in assay [18], 1.81 in [19] and 0.687 in assay [20]. Also, the z-score in assay [2] is 0.081 (inactive); in assay [3], -1.42 (inactive); in assay [4] it was -0.342 (inactive); in assay [6] it was 1.14 (inactive); in assay [14], -0.812 (inactive).
For `COc1cc([C@@H]2N[C@H](C(=O)O)Cc3c2[nH]c2ccccc32)cc(OC)c1OC`, the composite z-score in assay [1] is -0.504; in assay [5] it was 0.235; in assay [7], -0.123; in [8], 0.367; in [9], 0.475; in [10], -0.0069. Moreover, the composite z-score in assay [11] was 0.175; in [12], -0.0572; in assay [13], -0.272; in assay [15] it was 0.644; in [16] it was 0.167; in assay [17], 0.3. The figures for the composite z-score in assay [18], in [19] and in [20] were 0.508, 0.977 and -1.7, respectively. Besides, the z-score in assay [2] is -0.258 (inactive); in assay [3], -0.581 (inactive); in assay [4] it was -0.611 (inactive); in assay [6], 0.233 (inactive); in [14], -0.526 (inactive).
For `O=C1C2C=CC(C(O)C(c3ccccc3)c3ccccc3)N(Nc3ccc([N+](=O)[O-])cc3)C2C(=O)N1c1ccccc1` (stereo not given), the composite z-score in [1] was 1.38; in assay [5], 3.67; in assay [7] it was 0.109; in [8], -0.181; in assay [9], 1.07; in assay [10], 0.121. Moreover, the composite z-score in [11] is 0.375; in assay [12], 0.569; in assay [13], 0.767; in assay [15], 1.04; in [16] it was 1.32; in assay [17], 0.66. Also, the composite z-score in assay [18] was 0.955; in assay [19] it was 0.331; in assay [20], 0.814. The z-score in [2] is 0.384 (inactive); in assay [3] it was 1.86 (inactive); in assay [4], 2.85 (inactive); in assay [6], -0.07 (inactive); in [14], 0.597 (inactive).
